Test results from PubChem BioAssay AID485281 (National Center for Advancing Translational Sciences (NCATS), 2010).
Out of some 350,000 compounds screened, about 260 (0.074%) were called active. Where a call stands in place of a potency, no number is given. Another 8% or so got no clear call; they are omitted. The call rests on the fitted dose curve; in most records, active means well fitted inhibition curve with a large enough effect; inconclusive means small, poorly fitted or top-dose-only effect; inactive means no such curve, though single readings can be large or run the other way. This excerpt belongs to a sample that is enriched for actives.

target: Ferritin light chain (Equus caballus) (UniProt P02791); assay: qHTS Assay for Identification of Novel General Anesthetics; details: apoferritin/1-aminoanthracene competitive binding, fluorescence; series mostly up to 77.5 µM; further: nearly all actives have a fitted effect of over 20% in size
Sequence (P02791 2-175 limits assumed): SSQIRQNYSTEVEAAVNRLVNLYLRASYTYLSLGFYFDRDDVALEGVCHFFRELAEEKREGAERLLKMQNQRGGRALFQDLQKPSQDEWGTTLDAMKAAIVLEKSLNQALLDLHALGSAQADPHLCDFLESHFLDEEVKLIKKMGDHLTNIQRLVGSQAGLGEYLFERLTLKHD
Source text: Source: NIH Chemical Genomics Center [NCGC]
Assay Submitter: Roderic Eckenhoff, University of Pennsylvania
Screening Center PI: Christopher P. Austin, NIH
Probe Development: NIH Chemical Genomics Center [NCGC]
Anesthetic development has remained a largely empirical process. There are growing concerns about the cognitive effects of known general anesthetics and acceleration of the onset of neurodegenerative disease. The compounds' toxicity and multiple specific binding targets in the mammalian brain [4] has made them less attractive as drug leads. In this assay, a GABAergic mimetic model system, apoferritin and a profluorescent 1-aminoanthracene ligand (1-AMA), was used to construct a competitive binding assay for identification of novel general anesthetics. The assay was validated for 1-AMA using other known anesthetics, such as isoflurane (CID:3763) and propofol (CID: 4943), [6].
[1] S.L. Bianchi, T. Tran, C. Liu, S. Lin, Y. Li, J.M. Keller, R.G. Eckenhoff, and M.F. Eckenhoff, Brain and behavior changes in 12-month-old Tg2576 and nontransgenic mice exposed to anesthetics. Neurobiol Aging 29 (2008) 1002-10.
[2] Z. Xie, Y. Dong, U. Maeda, R.D. Moir, W. Xia, D.J. Culley, G. Crosby, and R.E. Tanzi, The inhalation anesthetic isoflurane induces a vicious cycle of apoptosis and amyloid beta-protein accumulation. J Neurosci 27 (2007) 1247-54.
[3] P. Honegger, and J.M. Matthieu, Selective toxicity of the general anesthetic propofol for GABAergic neurons in rat brain cell cultures.
[4] M.F. Eckenhoff, K. Chan, and R.G. Eckenhoff, Multiple specific binding targets for inhaled anesthetics in the mammalian brain. J Pharmacol Exp Ther 300 (2002) 172-9.
[5] C.A. Butts, J. Xi, G. Brannigan, A.A. Saad, S.P. Venkatachalan, R.A. Pearce, M.L. Klein, R.G. Eckenhoff, and I.J. Dmochowski, Identification of a fluorescent general anesthetic, 1-aminoanthracene. Proc Natl Acad Sci U S A 106 (2009) 6501-6.
[6] W.A. Lea, J. Xi, A. Jadhav, L. Lu, C.P. Austin, A. Simeonov, and R.G. Eckenhoff, A high-throughput approach for identification of novel general anesthetics. PLoS One 4 (2009) e7150.
Three uL of reagents (free 1-AMA (50% saturated solution of 1-aminoanthracene
in PBS) in columns 3, 4 as negative control and 1-AMA/apoferritin mixture (10 uM horse-spleen apoferritin in 50% saturated 1-aminoanthracene in PBS) in columns 1, 2, 5-48) was dispensed into 1536-well Greiner black assay plates. Compounds (23 nL) were transferred via Kalypsys pintool equipped with 1,536-pin array (10 nL slotted pins, V&P Scientific, San Diego, CA). Titration of the positive control, propofol, were delivered via pin transfer from separate control plates to the 2nd column of each assay plate. The starting concentration of the control, dissolved in DMSO, was at 160 mM, followed by two-fold dilution points in duplicate, for a total of 16 concentrations. The plates were incubated for 10 min at room temperature, and then read on an EnVision HTS multilabel reader (Perkin-Elmer, Waltham, MA) (end point read, 3 min/plate) using Fura2 BFP excitation filter (380 nm, bandwidth 10 nm) and fluorescein emission filter (535 nm, bandwidth 25 nm) set. A LANCE/DELFIA dichroic mirror with a cutoff wavelength at 400 nm was used to maximize signal accuracy and strength. […] Activity was computed as the normalized fluorescence response relative to free 1-AMA and 1-AMA/apoferritin complex values. […]
Potency means the concentration at half of the fitted maximal effect.

| SMILES | Potency |
| --- | --- |
| N[C@@H](Cc1c[nH]c2ccccc12)c1nnc(SCc2c(F)cccc2Cl)o1 | 28.2 µM (active) |
| C[C@H]1C/C=C/[C@@H]2[C@@H]3O[C@]3(C)[C@@H](C)[C@H]3[C@H](Cc4ccccc4)NC(=O)[C@]32OC(=O)O/C=C/[C@](C)(O)C1=O | inactive |
| COC(=O)c1ccccc1NC(=O)c1cc(-c2ccccc2O)no1 | inactive |
| CCc1ccccc1NC(=O)c1sc2nc3c(cc2c1N)CN(Cc1ccccc1)CC3 | inactive |
| CCOCCCNC(=O)c1c(NC(=O)c2nc(SC)ncc2Cl)sc2c1CCCC2 | inactive |
